# PMC5540273 (PLoS ONE, 2017)
# Legend:
# Conditions in all cases: concentration: 1 μM, replicates: in singlicate; n = 1
# VRK2 = tested on: VRK2
# WEE1 = tested on: WEE1
# WEE2 = tested on: WEE2
# WNK1 = tested on: WNK1
# WNK2 = tested on: WNK2
# WNK3 = tested on: WNK3
# WNK4 = tested on: WNK4
# YANK1 = tested on: T1, YANK1
# T1 construct: gene STK32A
# YANK2 = tested on: T2, YANK2
# T2 construct: gene STK32B
# YANK3 = tested on: T3, YANK3
# T3 construct: gene STK32C
# YES = tested on: T4, YES
# T4 construct: gene YES1
# YSK1 = tested on: T5, YSK1
# T5 construct: gene STK25
# YSK4 = tested on: T6, YSK4
# T6 construct: gene MAP3K19
# ZAK = tested on: ZAK
# ZAP70 = tested on: ZAP70
# p38-alpha = tested on: T7, p38-alpha
# T7 construct: gene MAPK14
# p38-beta = tested on: T8, p38-beta
# T8 construct: gene MAPK11
# p38-delta = tested on: p38-delta
# p38-gamma = tested on: T9, p38-gamma
# T9 construct: gene MAPK12
# 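Also: KINOMEscan kinase panel screen.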
Compound,%Inh (VRK2),%Inh (WEE1),%Inh (WEE2),%Inh (WNK1),%Inh (WNK2),%Inh (WNK3),%Inh (WNK4),%Inh (YANK1),%Inh (YANK2),%Inh (YANK3),%Inh (YES),%Inh (YSK1),%Inh (YSK4),%Inh (ZAK),%Inh (ZAP70),%Inh (p38-alpha),%Inh (p38-beta),%Inh (p38-delta),%Inh (p38-gamma)
Cc1c(O)cccc1Nc1ccnc2ccc(C(F)(F)F)cc12.Cl [GW466413],26%,0%,0%,23%,17%,21%,1%,0%,10%,15%,20%,0%,11%,1%,0%,0%,0%,24%,0%
CCn1c(-c2ccccn2)nc2cnccc21 [SB-736398],26%,0%,0%,0%,3%,37%,36%,0%,0%,32%,3%,100%,44%,5%,6%,0%,0%,23%,0%
Cn1ccc2ncnc(Oc3cccc(C(=O)Nc4ccccc4)c3)c21,0%,5%,0%,0%,0%,0%,0%,11%,1%,29%,1%,0%,1%,0%,0%,0%,6%,3%,0%
Clc1cc(Cl)cc(Nc2ccnc(Nc3cc(Cl)cc(Cl)c3)n2)c1 [GSK175726],6%,6%,0%,0%,0%,22%,32%,0%,0%,14%,20%,3%,0%,2%,0%,26%,0%,12%,40%
Cc1cc(NCC(c2ccccc2)c2ccccc2)nc(NCc2ccc(C(F)(F)F)cc2)n1 [GW497681],0%,11%,0%,0%,0%,27%,37%,0%,0%,0%,0%,0%,13%,0%,7%,7%,0%,45%,0%
COc1ccc(Nc2nccc(NCCNC(=O)Nc3ccccc3F)n2)cc1 [GSK1379901],0%,13%,0%,11%,0%,29%,37%,0%,0%,0%,23%,0%,45%,37%,5%,20%,0%,38%,10%
Cn1cncc1-c1ccc2ncnc(Nc3ccc(OCc4ccccc4)cc3)c2c1 [GW320571],0%,16%,14%,1%,15%,3%,0%,94.2%,16%,7%,26%,0%,1%,17%,0%,0%,2%,21%,0%
Cc1nnc(-c2ccc3occ(-c4ccc(S(C)=O)cc4)c3c2)[nH]1 (stereo not drawn),0%,0%,32%,0%,19%,0%,0%,0%,0%,0%,0%,0%,44%,8%,0%,13%,0%,3%,9%
Cc1cc(N2Cc3ccccc3C2)nc(Nc2ccc(S(=O)(=O)N3CCOCC3)cc2)n1.Cl [GSK1669917],0%,3%,0%,0%,7%,2%,10%,7%,0%,0%,5%,0%,0%,0%,0%,3%,0%,46%,3%
